The supplement of paper PMC13380429

Assays:
[1] = tested on: Vero E6 infected with SARS-CoV-2; assay: morphology score (similarity to uninfected cells); higher = more like uninfected cells; settings: 24 h
[2] = tested on: Vero E6 infected with SARS-CoV-2; assay: SARS-CoV-2 infection rate relative to infected DMSO; higher = more infection, active = 60 or less; settings: 24 h
[3] = tested on: Vero E6 infected with SARS-CoV-2; assay: inhibition of SARS-CoV-2 cytopathic effect; higher = more antiviral protection, active = above 15; settings: 48 h

SMILES: Cc1nc2c(-c3cnc(N)nc3)nc(N3CCOCC3)nc2n1C(C)C (10 µM)
- morphology score [1]: -0.0616
- SARS-CoV-2 infection rate [2]: 108% (inactive)

SMILES: C[C@H](N)C(=O)N[C@@H](CCC(N)=O)C(=O)O [dipeptamin] (10 µM)
- morphology score [1]: 0.00346
- SARS-CoV-2 infection rate [2]: 102% (inactive)

SMILES: CC(C)N(CCCNC(=O)Nc1ccc(C(C)(C)C)cc1)C[C@H]1O[C@@H](n2cc(Br)c3c(N)ncnc32)[C@H](O)[C@@H]1O (10 µM)
- morphology score [1]: -0.0211
- SARS-CoV-2 infection rate [2]: 120% (inactive)

SMILES: CNc1nc(NCc2ccc(NS(C)(=O)=O)cc2Cl)cc(-c2ccccn2)n1 (10 µM)
- morphology score [1]: 0.193
- SARS-CoV-2 infection rate [2]: 97.5% (inactive)

SMILES: C[C@@H]1CC(=O)NN=C1c1ccc(NN=C(C#N)C#N)cc1 [levosimendan] (10 µM)
- morphology score [1]: -0.109
- SARS-CoV-2 infection rate [2]: 117% (inactive)

SMILES: C=CCNc1ncnc2ccc(Br)cc12 (10 µM)
- morphology score [1]: 0.19
- SARS-CoV-2 infection rate [2]: 101% (inactive)

SMILES: C#CCC(Cc1cnc2nc(N)nc(N)c2n1)c1ccc(C(=O)N[C@@H](CCC(=O)O)C(=O)O)cc1 (stereo not given in full) [pralatrexate] (10 µM)
- morphology score [1]: 0.042
- SARS-CoV-2 infection rate [2]: 104% (inactive)

SMILES: CC(=O)OCC(=O)[C@@]12N=C(C)O[C@@H]1C[C@H]1[C@@H]3CCC4=CC(=O)C=C[C@]4(C)[C@H]3[C@@H](O)C[C@@]12C [Deflazacort (Calcort)] (10 µM)
- morphology score [1]: 0.0216
- SARS-CoV-2 infection rate [2]: 97.5% (inactive)

SMILES: Cc1ncc(C[n+]2csc(CCOP(=O)(O)OP(=O)(O)O)c2C)c(N)n1 [thiamine-pyrophosphate] (10 µM)
- morphology score [1]: 0.112
- SARS-CoV-2 infection rate [2]: 105% (inactive)

SMILES: CCn1c(=O)c2c(nc(/C=C/c3ccc(OC)c(OC)c3)n2C)n(CC)c1=O [istradefylline] (10 µM)
- morphology score [1]: 0.157
- SARS-CoV-2 infection rate [2]: 108% (inactive)

SMILES: O[C@H]1[C@H](O)[C@@H](O)CN2CC[C@H](O)[C@H]12 [castanospermine]
- inhibition of SARS-CoV-2 cytopathic effect ([3]; 1 nM): 0.15% (inactive)
- inhibition of SARS-CoV-2 cytopathic effect ([3]; 8.33 nM): 1.99% (inactive)
- inhibition of SARS-CoV-2 cytopathic effect ([3]; 100 nM): 1.25% (inactive)
- inhibition of SARS-CoV-2 cytopathic effect ([3]; 833.33 nM): 1.7% (inactive)
- inhibition of SARS-CoV-2 cytopathic effect ([3]; 10000 nM): 2.28% (inactive)

SMILES: Cc1cccc(N(C)C(=S)Oc2ccc3ccccc3c2)c1 [tolnaftate] (10 µM)
- morphology score [1]: 0.136
- SARS-CoV-2 infection rate [2]: 104% (inactive)

SMILES: CNC(=O)Oc1cccc2ccccc12 [carbaril] (10 µM)
- morphology score [1]: 0.025
- SARS-CoV-2 infection rate [2]: 101% (inactive)

SMILES: C/C=C(/C)C(=O)O[C@H]1C(C)=C[C@]23C(=O)[C@@H](C=C(CO)[C@@H](O)[C@]12O)[C@H]1[C@@H](C[C@H]3C)C1(C)C [ingenol-mebutate] (0.833333 µM)
- morphology score [1]: -0.298
- SARS-CoV-2 infection rate [2]: 95% (inactive)

SMILES: Fc1ccc(Cn2c(NC3CCNCC3)nc3ccccc32)cc1 [tecastemizole]
- inhibition of SARS-CoV-2 cytopathic effect ([3]; 1 nM): -7.23% (inactive)
- inhibition of SARS-CoV-2 cytopathic effect ([3]; 8.33 nM): -9.9% (inactive)
- inhibition of SARS-CoV-2 cytopathic effect ([3]; 100 nM): -11.8% (inactive)
- inhibition of SARS-CoV-2 cytopathic effect ([3]; 833.33 nM): -8.85% (inactive)
- inhibition of SARS-CoV-2 cytopathic effect ([3]; 10000 nM): -8.1% (inactive)

SMILES: CCc1cc(C(C)=O)c(O)cc1OCCCCCC(C)(C)c1nn[nH]n1
- inhibition of SARS-CoV-2 cytopathic effect ([3]; 1 nM): -2.28% (inactive)
- inhibition of SARS-CoV-2 cytopathic effect ([3]; 8.33 nM): 0.23% (inactive)
- inhibition of SARS-CoV-2 cytopathic effect ([3]; 100 nM): 0.43% (inactive)

SMILES: Sc1nc2ccccc2s1 [benzo[d]thiazole-2(3H)-thione]
- inhibition of SARS-CoV-2 cytopathic effect ([3]; 1 nM): -1.3% (inactive)
- inhibition of SARS-CoV-2 cytopathic effect ([3]; 8.33 nM): 0.55% (inactive)
- inhibition of SARS-CoV-2 cytopathic effect ([3]; 100 nM): -0.47% (inactive)

SMILES: CC(C)C(=O)SCCCCC[C@H](NC(=O)OC(C)(C)C)C(=O)NC12CC3CC(CC(C3)C1)C2
- inhibition of SARS-CoV-2 cytopathic effect ([3]; 1 nM): -5.42% (inactive)
- inhibition of SARS-CoV-2 cytopathic effect ([3]; 8.33 nM): -0.36% (inactive)
- inhibition of SARS-CoV-2 cytopathic effect ([3]; 100 nM): -0.22% (inactive)
- inhibition of SARS-CoV-2 cytopathic effect ([3]; 833.33 nM): 2.47% (inactive)
- inhibition of SARS-CoV-2 cytopathic effect ([3]; 10000 nM): -6.65% (inactive)

SMILES: C[C@@H]1CN(Cc2ccc(F)cc2)[C@@H](C)CN1C(=O)c1cc2c(C(=O)C(=O)N(C)C)cn(C)c2cc1Cl [talmapimod]
- inhibition of SARS-CoV-2 cytopathic effect ([3]; 1 nM): -1.36% (inactive)
- inhibition of SARS-CoV-2 cytopathic effect ([3]; 8.33 nM): -0.66% (inactive)
- inhibition of SARS-CoV-2 cytopathic effect ([3]; 100 nM): -2.57% (inactive)
- inhibition of SARS-CoV-2 cytopathic effect ([3]; 833.33 nM): -0.03% (inactive)
- inhibition of SARS-CoV-2 cytopathic effect ([3]; 10000 nM): -1.11% (inactive)

SMILES: CC1(C)CCC2=C(O1)c1ccccc1C(=O)C2=O [beta-lapachone] (10 µM)
- morphology score [1]: 0.361
- SARS-CoV-2 infection rate [2]: 78.5% (inactive)

SMILES: NNC(=O)CN1C(=O)CN=C(c2ccccc2)c2cc(Br)ccc21 [gidazepam]
- inhibition of SARS-CoV-2 cytopathic effect ([3]; 1 nM): 0.8% (inactive)
- inhibition of SARS-CoV-2 cytopathic effect ([3]; 8.33 nM): 2.74% (inactive)
- inhibition of SARS-CoV-2 cytopathic effect ([3]; 100 nM): 1.83% (inactive)
- inhibition of SARS-CoV-2 cytopathic effect ([3]; 833.33 nM): 2.01% (inactive)
- inhibition of SARS-CoV-2 cytopathic effect ([3]; 10000 nM): 3.71% (inactive)

SMILES: CCCC(C)(COC(N)=O)COC(=O)NC(C)C (stereo not given) (10 µM)
- morphology score [1]: -0.33
- SARS-CoV-2 infection rate [2]: 116% (inactive)

SMILES: C[N+]1([O-])[C@@H]2CC[C@H]1C[C@@H](OC(=O)C(CO)c1ccccc1)C2 (stereo not given in full) [atropine-oxide] (10 µM)
- morphology score [1]: 0.0224
- SARS-CoV-2 infection rate [2]: 106% (inactive)

SMILES: CC(C)(C)NC(=O)[C@@H]1CN(Cc2cccnc2)CCN1C[C@@H](O)C[C@@H](Cc1ccccc1)C(=O)N[C@H]1c2ccccc2C[C@H]1O [indinavir] (10 µM)
- morphology score [1]: 0.0426
- SARS-CoV-2 infection rate [2]: 110% (inactive)
